According to PubChem BioAssay AID1159606 (Sanford-Burnham Center for Chemical Genomics, 2016):
Out of some 360,000 compounds screened, about 7,300 (2%) were called active. No stated cut-off is given here; in the data, active means inhibition above about 50%; inactive means the rest. The list comes from a sample in which actives are over-represented; it also holds similar structures and randomly drawn compounds.

Assay: inhibitors of TWEAK-Fn14 signaling, primary screen, luciferase reporter cells, uHTS (AID 1159606)
Settings: TWEAK-stimulated Fn14 reporter cells, luciferase luminescence, 8 h; at 10 µM; active compounds read high

Structure (SMILES) | inhibition
COC(=O)c1cccc(C(=O)N2CCCC(Nc3ccc4c(c3)OCCO4)C2)c1 (centres undefined) | 13.2% (inactive)
CC(NC(=O)COC(=O)Cn1cc(C(F)(F)F)ccc1=O)c1ccccc1 (centres undefined) | 19.7% (inactive)
COc1ccccc1N1CCN(C(=O)CCS(=O)(=O)c2ccc3c(c2)NC(=O)C(C)S3)CC1 (centres undefined) | 21.7% (inactive)
Cc1nc(N2CCN(c3ccccn3)CC2)c2c(C)c(C(=O)Nc3ccc(F)c(Cl)c3)sc2n1 | 66.9% (active)
CC1CCC(NC(=O)CN(C)S(=O)(=O)c2ccc3c(c2)c(=O)n(C)c(=O)n3C)CC1 (centres undefined) | -18.7% (inactive)
Cc1ccsc1C(=O)OCC(=O)c1cc(C)n(CC2CCCO2)c1C (centres undefined) | 103% (active)
CCCCNC(=O)CSc1nc2ccc(NC(=O)CSc3nnc(COc4ccccc4C)n3C)cc2s1 | -37.4% (inactive)
Cc1cc(N/C=C\C(=O)c2ccc(Cl)c(Cl)c2)no1 | -21% (inactive)
CCCCN(C(C)=O)c1ccc2c(c1)C1CC2CCN1Cc1ccccc1 (centres undefined) | -18% (inactive)
Cc1ccc(NC(=O)CSCC(=O)N2CCOCC2)cc1 | -11.3% (inactive)
COc1ccc(CNc2nnnn2C)cc1 | 2.29% (inactive)
CNC(=O)C1CCN(S(=O)(=O)c2c(C)noc2/C=C/c2cccc(C)c2)CC1 | -21.5% (inactive)
Cc1noc(C)c1CSCC(=O)Nc1nc2ccc(Oc3ccccc3)cc2s1 | -4.3% (inactive)
Cc1ccc2nc(NC(=O)C3CCN(S(=O)(=O)c4ccc5c(c4)oc(=O)n5C)CC3)sc2c1 | 61.3% (active)
O=C(CNS(=O)(=O)c1cccc(C(F)(F)F)c1)Nc1ccccc1F | -3.29% (inactive)
CC(=O)N1c2ccc(S(=O)(=O)N3CCC(C(=O)N4CCN(c5ccccc5)CC4)CC3)cc2CC1C (centres undefined) | -8.65% (inactive)
O=S(=O)([N-]c1nc2ccccc2nc1-[n+]1ccc(Cc2ccccc2)cc1)c1ccc(Br)s1 | 101% (active)
O=C(NCc1ccccc1)C1c2ccccc2OCC(=O)N1CCCN1CCOCC1 (centres undefined) | -1.12% (inactive)
O=C(N/N=C/c1cc([N+](=O)[O-])ccc1O)/C(=C\c1cccs1)NC(=O)c1ccccc1 | 5.24% (inactive)
Cc1cccc(NC(=O)c2nc(S(=O)(=O)Cc3ccccc3)ncc2Cl)c1 | 75.7% (active)
CN(C)S(=O)(=O)N1CCN(c2ccc([N+](=O)[O-])cc2)CC1 | -16% (inactive)
CC1(C)CC(=O)c2cnc3nc4ccccc4n3c2C1 | 6.24% (inactive)
CC(=O)c1ccc(N2CCN(CC(O)c3ccccc3)CC2)cc1 (centres undefined) | 15.1% (inactive)

Structure (SMILES) | inhibition
Cc1nnsc1C(=O)Nc1cccc(Cl)c1C | -11.4% (inactive)
Cc1ccc(NC(=O)Cc2nc(COC(=O)C(C)NS(=O)(=O)c3ccc(C)cc3)cs2)cc1 (centres undefined) | -7.54% (inactive)
O=C(Nc1ccc(Cl)cc1)/C(=C1\CCCN1)[N+](=O)[O-] | -36.6% (inactive)
CNC(=O)C(NC(=O)c1ccccc1)=C(C)C | 4.65% (inactive)
COc1ccc(C(=O)NC(C)c2nccs2)cc1OC1CCN(C(C)C)CC1 (centres undefined) | -14.2% (inactive)
COc1ccc(C(C)(NC(C)=O)c2nc(-c3ccc(S(C)(=O)=O)cc3)cs2)cc1 (centres undefined) | -12.5% (inactive)
Cn1nnc2cc(C(=O)NCCC3=CCCCC3)ccc21 | 51.2% (active)
CC1CCCCC1NC(=O)COc1ccc(C#N)cc1 (centres undefined) | 2.53% (inactive)
COC(=O)c1ccc(OC(=O)c2nn(C)cc2Cl)c(OC)c1 | -9.75% (inactive)
COc1ccc(NC(=S)SC)cc1OC | 68.3% (active)
CCCCc1ccc(S(N)(=O)=O)cc1 | -10.5% (inactive)
CCOC(=O)N1CCC(NC(=O)c2ccc3nc(N4CCOCC4)sc3c2)CC1 | 18.3% (inactive)
Cn1c(-c2ccc(F)cc2)cc2onc(-c3ccccc3Cl)c2c1=O | 6.49% (inactive)
C=C1C(=O)OC2C1CCC(C)=CCCC1(C)OC21 (centres undefined) | 81.5% (active)
O=C1NC[C@H](CCCCN2C[C@H](Cc3ccc(O)cc3)N(CCc3ccccc3)C(=O)C2=O)N(CCc2ccccc2)C1=O | 13.5% (inactive)
CCC(=O)Nc1nnc(S(=O)(=O)N2CCCc3ccccc32)s1 | -3.9% (inactive)
CCOC(=O)c1c(C2CC2)csc1NC(=O)CSCc1c(C)noc1C | -9.7% (inactive)
Cc1ccnc(N2C(=O)c3ccccc3C2Nc2ccc3c(c2)OCCO3)c1 (centres undefined) | 61.2% (active)
C#CCNc1ccc(C(=O)OCC)cc1 | -3.49% (inactive)
CCOc1ccc(NC(=O)c2ccc(NC(=O)CN3C(=O)C(=O)N(CC(C)C)C3=O)cc2)cc1 | -46.8% (inactive)
CCNC(=O)C1(C)CCN(Cc2ccc(C(=O)OCC)o2)C1 (centres undefined) | 1.05% (inactive)
CC(C)(C)n1ncc2c(=O)n(Cc3c(Cl)cccc3Br)cnc21 | 3.93% (inactive)
C=CCn1c(C)cc(C2=NNC(=NCC)SC2)c1C | 107% (active)

Structure (SMILES) | inhibition
CCCSC(=S)NC1CCS(=O)(=O)C1 (centres undefined) | 78.9% (active)
O=C(Nn1cnc2ccccc2c1=O)c1ccc(F)cc1Cl | -23.3% (inactive)
FC(F)(F)c1ccc2nnc(-c3c(Cl)cccc3Cl)n2c1 | 0.93% (inactive)
CSc1nnc(SCc2nc3sc(C(=O)O)c(C)c3c(=O)[nH]2)s1 | 15.4% (inactive)
Cc1ccccc1C(CC(=O)c1cccs1)C(C#N)C#N (centres undefined) | 83.8% (active)
O=C(CCCN1C(=O)C(c2ccccc2)Oc2cccnc21)Nc1ccccc1Br (centres undefined) | -8.78% (inactive)
O=C1OCCOC2CCCc3oc(-c4ccccc4)c1c32 (centres undefined) | 16.6% (inactive)
CCCCc1c(-c2ccc(Cl)cc2)ncn1CCc1ccccc1OC | 26.6% (inactive)
Cc1ccc(C(=O)NCC(=O)OCc2nnc(-c3ccccc3)o2)cc1 | 9.26% (inactive)
S=c1[nH]nc(-c2cccnc2)n1/N=C/C(Cl)=C\c1ccccc1 | 55.4% (active)
C=CCSc1nc2c(c(=O)[nH]1)C(C(C)C)C(C#N)=C(N)O2 (centres undefined) | -24.9% (inactive)
COc1ccc(CCN2CC(C(=O)NCCN3CCNC3=O)CCC2=O)cc1 (centres undefined) | -4.1% (inactive)
Cc1ccc(S(=O)(=O)N2CCC(=O)N([C@H](COCc3ccccc3)C(C)C)CC2)cc1 | -20.6% (inactive)
COC(=O)[C@]12CCCCC=C1N(CCC1=CCCCC1)C(=O)[C@H](CC(=O)N1CCSCC1)C2 | -9.15% (inactive)
Brc1ccc2nc(-c3ccccc3)c(Cc3ccccc3)n2c1 | -30.1% (inactive)
Cc1ccc2nc(SC(C)C(=O)NCc3ccco3)[nH]c2c1 (centres undefined) | 46% (inactive)
Cc1ccn2c(-c3csc(Nc4ccc(C(=O)O)cc4)n3)c(C)nc2c1 | 21.8% (inactive)
CCOCCCN(C)C1CCN(C(=O)c2oc3ccccc3c2NC(=O)COc2cccc(C)c2)CC1 | -4.99% (inactive)
COc1ccc2nc(-c3ccccn3)ccc2c1 | 61.3% (active)
COC(=O)c1ccc2nc(C3CCCCC3)c(Cc3cccc(F)c3)n2c1 | -20.2% (inactive)
CCOc1ccc(CN2CCN(CCCc3ccccc3)C(CCO)C2)cc1 (centres undefined) | 1.65% (inactive)
O=C(Nc1cccc(NC(=O)c2ccccc2[N+](=O)[O-])c1)c1ccccc1Cl | -3.52% (inactive)
COc1ccccc1C(=O)N(C1=NC(C)CS1)c1ccc(Cl)cc1 (centres undefined) | 10.7% (inactive)

Structure (SMILES) | inhibition
Cc1ccc(S(=O)(=O)N(CC(=O)Nc2cccc([N+](=O)[O-])c2)Cc2ccc(Cl)cc2)cc1 | 51.2% (active)
Cc1cccc(CN2CCN(C3CN(Cc4cn(Cc5cc(C)cc(C)c5)nn4)S(=O)(=O)C3)CC2)c1 (centres undefined) | 12.5% (inactive)
Nc1[nH]c(C(=O)c2ccccc2)c(-c2ccncc2)c1C(=O)NCc1cccc2ccccc12 | 36% (inactive)
CCC1CCCCN1C(=O)Nc1cccc(NC(=O)N2CCCCC2CC)c1 (centres undefined) | -4.07% (inactive)
FC(F)(F)Oc1ccc(-c2cn3cccnc3n2)cc1 | -15.1% (inactive)
CC(C)Nc1ccc(-n2nc3ccccc3[n+]2[O-])cc1 | 62.4% (active)
CCc1ccc(CN(C)C(=O)CCc2nnc(-c3ccc(-c4ccccc4)cc3)o2)nc1 | 35.3% (inactive)
COc1cc2[nH]c(=S)n(CCN3CCCCC3C)c(=O)c2cc1OC (centres undefined) | 77.3% (active)
CCOC(=O)[C@H]1[C@H]2COc3ccc(C)cc3[C@@H]2N2C(=O)CN(Cc3ccc(F)cc3)C(=O)[C@@]12C | -5.2% (inactive)
COc1cc(SC)ccc1C(=O)NNC(=O)C1COc2ccccc2O1 (centres undefined) | -29.7% (inactive)
Cc1csc(NC(=O)CSc2nc(=O)cc(N)n2-c2ccc(F)cc2)n1 | 27.6% (inactive)
CC(CC(=O)O)C(=O)c1ccc(Cl)c([N+](=O)[O-])c1 (centres undefined) | 0.14% (inactive)
O=C(NCc1cccc(C(F)(F)F)c1)c1cccc(S(=O)(=O)N2CCN(Cc3ccccc3)CC2)c1 | 15.4% (inactive)
Clc1ccc2nc(CSc3ccccc3)cn2c1 | 59.6% (active)
COc1cccc2c(C)c(C(=O)O)[nH]c12 | 74.4% (active)
CCC(NC(=O)c1ccccc1NC(=O)c1ccccc1)C(=O)NNC(=O)CSc1nc2ccccc2o1 (centres undefined) | -0.91% (inactive)
Cc1cc(C)c(C#N)c(SCC(=O)N(CC(C)C)C2CCS(=O)(=O)C2)n1 (centres undefined) | 4.51% (inactive)
COc1ccc(N2CCN(C(=O)C3CCN(S(=O)(=O)c4ccc(C)cc4)CC3)CC2)cc1 | -13.2% (inactive)
COc1cc(C#Cc2ccc3cc(CCCO)oc(=O)c3c2)cc(OC)c1 | 18.9% (inactive)
O=c1c2ccccc2ncn1CCc1ccncc1 | -5.08% (inactive)
